Compound activity from PubChem.
Mtb FBA inh – inhibits M. tuberculosis FBA enzyme; P9WQA3; purified M. tuberculosis FBA, fluorescence read-out; inhibition, % at 1 µM; hit rate 2.3% among 360,000; in the data active = inhibition above about 27%;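 also: 0% = vehicle and 100% = reference inhibitor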
Target sequence (P9WQA3 whole entry, looked up): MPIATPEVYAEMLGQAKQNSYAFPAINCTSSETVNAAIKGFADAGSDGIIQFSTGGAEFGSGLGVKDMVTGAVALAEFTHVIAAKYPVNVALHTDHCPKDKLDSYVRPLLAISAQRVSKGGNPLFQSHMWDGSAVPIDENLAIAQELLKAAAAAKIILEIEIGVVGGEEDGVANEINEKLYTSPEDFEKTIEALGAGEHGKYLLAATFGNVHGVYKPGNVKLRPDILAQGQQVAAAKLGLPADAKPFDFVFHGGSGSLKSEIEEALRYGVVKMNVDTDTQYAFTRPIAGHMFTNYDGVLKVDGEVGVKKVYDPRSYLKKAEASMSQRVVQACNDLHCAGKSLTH
BoNT-A LC inh2 – BoNT A light chain protease inhibition | multiplex microsphere protease substrate cleavage, flow cytometry | inhibition, % at 10 µM | hit rate 0.17% among 360,000 | AID 588499; also: plate controls were buffer without enzyme for full effect and enzyme alone for no effect
Anthrax LF inh2 – anthrax lethal factor protease inhibition; inhibition, % at 10 µM; multiplex microsphere protease cleavage assay, LF; hit rate 0.12% among 360,000; AID 588501; P15917; also: plate controls were buffer without enzyme for full effect and enzyme alone for no effect
BoNT F protease – BoNT F light chain protease inhibition; Multiplex microsphere protease cleavage assay, flow cytometry; inhibition, % at 10 µM; hit rate 0.22% among 360,000; AID 588497; in the data active = inhibition above about 35%, passing the limit was not always enough; inconclusive = no clear call, values can overlap the other calls; also: plate controls were buffer without enzyme for full effect and enzyme alone for no effect
Autofluor counter – compound fluorescence in toxin protease inhibitor counterscreen. compound autofluorescence counterscreen, microsphere flow cytometry; stronger effect = higher value. hit rate 3.1% among 360,000. fluorescence intensity (no concentration beside the values); in the data active = fluorescence intensity above about 16000; inconclusive = no clear call, values can overlap the other calls
GDH-TPI counter – inhibits GDH-TPI coupling enzymes, artifact for Mtb FBA screen; GDH-TPI coupled enzyme counterscreen, NADH absorbance; inhibition, % at 4.8 µM; hit rate 1.2% among 360,000; in the data active = inhibition above about 30%;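 also: 0% = DMSO wells and 100% = wells lacking the enzyme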
* hit, by the source's call; ? = inconclusive; . = no result shown; + = active, no number. This is a sample that favours compounds with a hit; in the whole collection about 6.7% have one here. Rule as the data show it, unless noted: active = inhibition above about 30%; inconclusive = no clear call, values can overlap the other calls; inactive = below that.

SMILES | Mtb FBA inh | BoNT-A LC inh2 | Anthrax LF inh2 | BoNT F protease | Autofluor counter | GDH-TPI counter
CN(CC(=O)NCc1cccs1)S(=O)(=O)c1cccc2nsnc12 | -7 | -3 | -5 | -19 | 4300 | 3
N/C(=N\OC(=O)Cc1cccs1)c1ccccc1 | 1 | 2 | -1 | 1 | ? | 0
Cc1cc(/C=C(\C#N)C(=O)Nc2ccccc2)c(C)n1-c1ccc2c(c1)OCO2 | 0 | -4 | -2 | -9 | 20884* | 18
Cc1cc(C)cc(NS(=O)(=O)c2ccc(-c3cnc(C4CC4)o3)cc2)c1 | 0 | -2 | 0 | -1 | 5528 | 0
Nc1nc(C23CC4CC(CC(Cl)(C4)C2)C3)cs1 | 2 | -2 | -2 | -11 | 4493 | -4
O=C(CC1C(=O)NCCN1C(=S)Nc1ccccc1)Nc1ccc2c(c1)OCCO2 (stereo unspecified) | 1 | -3 | -2 | -5 | 24623* | 1
Oc1ccccc1/C=N/Nc1nc2ccccc2o1 | 9 | -1 | 1 | -5 | 4260 | 51*
CCC(=O)c1ccc(N2CCN(C(=O)c3cccs3)CC2)c(F)c1 | 2 | -4 | -6 | ? | 3303 | 32*
COc1cc(OC)c(C2Nc3ccccc3NC3=C2C(=O)CC(C)(C)C3)cc1OC (stereo unspecified) | 1 | 0 | -8 | -19 | 3818 | 7
CN(C)Cc1c(O)c(Cl)cc2c3c(c(=O)oc12)CCCC3 | + | 0 | -2 | -4 | 2371 | 19
CCC(CC)COC(=O)C(C#N)c1nc2ccccc2nc1N1CCN(CC)CC1 (stereo unspecified) | 0 | 7 | 10 | 3 | 21646* | 12
CNC(=O)C1CCN(S(=O)(=O)c2c(C)noc2/C=C/c2cccc(OC)c2)CC1 | 14 | 0 | -1 | -9 | 4442 | 32*
O=C(Nc1ccnn1C1CCN(C/C=C/c2ccccc2)CC1)c1ccccc1Cl | -1 | -240 | -56 | -411 | 56855* | 1
CCCN(CCC)CCSc1nc(O)c(C(C)C)c(=O)[nH]1 | -2 | ? | -14 | 5 | 18038* | -8
Cc1ccc(C2=[N+]([O-])C3(CCCCC/C3=N\NC(N)=O)N(O)C2(C)C)o1 (stereo unspecified) | -6 | 0 | 3 | -3 | 2485 | 18
Cc1ccccc1OC(=O)C1C(c2ccccc2)C(C(=O)O)C1c1ccccc1 (stereo unspecified) | 1 | 6 | 3 | 12 | 20251* | 5
COc1ccc(N2CC(C(=O)NC3CC(C)(C)NC(C)(C)C3)CC2=O)cc1 (stereo unspecified) | 3 | -1 | 1 | -4 | 6364 | -1
Cn1c(=O)[nH]c(=O)c2c1nc(CN1CCN(c3cccc(Cl)c3)CC1)n2CCc1ccccc1 | 1 | -2 | -2 | -9 | 16970* | 7
O=C(CN1CCN(S(=O)(=O)c2ccc(Cl)cc2)CC1)NC1CCCC1 | -1 | 0 | -4 | 0 | ? | 6
Cn1cc(Cl)c(C(=O)NNC(=S)NC2CCCCC2)n1 | -2 | 0 | -2 | -6 | 2483 | -1
N=c1c(C(=O)NCc2ccco2)cc2c(=O)n3ccccc3nc2n1C1CCCC1 | + | -2 | 8 | -41 | 3233 | 13
Clc1ccccc1Nc1c2c(nc3ncnn13)CCC2 | -1 | 5 | -13 | 5 | 21040* | -4
C=CCn1c(SCC(=O)NC2CCS(=O)(=O)C2)nnc1-c1cc2c(s1)CCC(CC)C2 (stereo unspecified) | 3 | -1 | 0 | -7 | 2024 | 1
O=C(NCCCn1ccnc1)Nc1ccc(Cl)cc1 | -3 | ? | -2 | -5 | 24742* | 10
COC(=O)c1ccc2nc(-c3ccc(Cl)cc3)c(Cc3ccccc3OC)n2c1 | 2 | 14 | 14 | 4 | 7313 | .
SMILES | Mtb FBA inh | BoNT-A LC inh2 | Anthrax LF inh2 | BoNT F protease | Autofluor counter | GDH-TPI counter
CC1OC23CCCCC2C(C#N)(C(=N)O3)C1(C#N)C#N (stereo unspecified) | 22 | 0 | 6 | 0 | 9106 | 3
CCc1nccn1CCC(=O)N1CCCC(N2CCN(c3ccccc3C)CC2)C1 (stereo unspecified) | 1 | -2 | -2 | 2 | 4440 | -1
C=CCn1c(O)c(C(CC)=NC2CC2)c(=O)[nH]c1=O | -2 | -1 | 0 | 0 | 16830* | 10
CN(C)c1ccc(C(=O)N/N=C/C23CC[C@@H](O)CC2(O)CC[C@@H]2[C@@H]3CCC3(C)C(C4=CC(=O)OC4)CCC23O)cc1 (stereo partly specified) | 1 | -1 | 0 | 0 | 3304 | 45*
O=c1[nH]n2cc(-n3cc([N+](=O)[O-])cn3)cnc2c1Br | 1 | 0 | -2 | 0 | 3462 | 11
Cn1cccc1Cc1nnc(SCC(=O)N2CCCC2)n1CCc1ccccc1 | 0 | 0 | 4 | -6 | 6216 | 6
C[C@H](CO)N1C[C@H](C)[C@H](CN(C)C(=O)Nc2ccc(C(F)(F)F)cc2)Oc2ncc(-c3cccnc3)cc2C1=O | -2 | 0 | -2 | -4 | 3781 | 0
Nc1nnc(-c2cccc([N+](=O)[O-])c2)s1 | -4 | -1 | -9 | 6 | 4259 | 3
COC(=O)c1ccc(C(=O)OC)c(NC2=NS(=O)(=O)c3ccccc32)c1 | 6 | -2 | -7 | -2 | 23866* | 16
Cc1ccccc1CC1(CO)CCCN(C(=O)CCC(F)(F)F)C1 (stereo unspecified) | 1 | 1 | -2 | 5 | 4526 | 0
COc1cc(OC)cc(-c2c(C#Cc3ccsc3)c3cc(-c4ccc5cc[nH]c5c4)ccc3n2C)c1 | 19 | 0 | -5 | -8 | 4075 | 33*
CCO[C@@H]1OC(C(=O)O)=C[C@H](c2ccccc2)[C@H]1CCCO | 1 | -1 | -1 | -5 | 3257 | 8
O=C1CSC(=S)N1N=Cc1ccccc1O | -2 | 0 | -13 | -3 | 3746 | 14
CN(C)/C=C(/C(=O)c1ccc(Cl)cc1)S(=O)(=O)c1ccc(Cl)cc1 | 2 | -1 | -1 | -5 | 16355* | 5
CC1(C)CC(=O)C(C=NCCN2CCN(C(=O)Cc3ccccc3)CC2)=C(O)C1 | -3 | -2 | -4 | -17 | 12206 | -9
O=C(Nc1cnccn1)c1ccncc1 | -1 | -3 | -7 | -4 | 24053* | 17
O=C(C(=O)N1CCN(c2ccccc2)CC1)c1cn(CC(=O)N2CCCCCC2)c2ccccc12 | -2 | 12 | 8 | 3 | 8102 | -3
Cc1ccc2nc3nc(NCC4CCCO4)c(C(=O)NC4CCCC4)cc3c(=O)n2c1 (stereo unspecified) | 151* | 1 | -2 | -11 | 3473 | 5
CCOC(=O)C1=C(C)NC2=C(C(=O)CCC2)C1c1ccc(N(C)C)cc1 (stereo unspecified) | 1 | 0 | -4 | -6 | 9375 | 10
Nc1nc(N(Cc2ccccc2)Cc2ccccc2)nc(C(F)(F)F)n1 | -2 | . | . | . | . | -3
CCS(=O)(=O)Nc1ccc(C(=O)CC2(O)C(=O)Nc3ccccc32)cc1 (stereo unspecified) | -2 | 0 | 4 | -4 | 7116 | 39*
CC(=C1C(=O)c2ccccc2C1=O)N1CCC(C(N)=O)(N2CCCCC2)CC1 | -2 | -1 | -6 | -2 | 23736* | 7
COc1ccc(C(=O)CC(Nc2ccc([N+](=O)[O-])cc2)c2ccc(OC)cc2)cc1 (stereo unspecified) | 0 | -2 | -2 | -4 | 24070* | 20
COc1cc2c(cc1OC)C(c1cc3ccc(C)cc3[nH]c1=O)N(C(=O)c1ccco1)CC2 (stereo unspecified) | -1 | 2 | 0 | 3 | 4983 | 4
O=C(Nc1n[nH]c(C2CCCCC2)n1)C1CCCCC1 | -1 | 0 | 3 | -9 | 8750 | -13
